About 410 targets per protein were measured; listed, in parts, are those with the strongest signals and a random draw of the rest.
Assays:
Test in all cases: glycan array binding signal (z-score within array); higher = stronger binding
Conditions in all cases: glycan notation: IUPAC condensed, linker removed
[1] = target: Fuc(a1-2)Gal(b1-3)GalNAc
In short: (§1)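 The Consortium for Functional Glycomics database supplied 3228 glycan arrays, of which those lacking an available protein sequence were dropped. The binding signal, a within-array Z-score, was averaged across arrays of the same protein sequence and across linkers. Negative scores can be read as non-binding.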

[2] = target: Fuc(a1-2)Gal(b1-3)GalNAc(b1-3)Gal
In short: as §1

[3] = target: Fuc(a1-2)Gal(b1-3)GlcNAc(b1-3)Gal(b1-4)Glc
In short: as §1

[4] = target: Fuc(a1-2)Gal(b1-4)Glc
In short: as §1

[5] = target: Fuc(a1-2)[GalNAc(a1-3)]Gal(b1-4)Glc
In short: as §1

[6] = target: Fuc(a1-3)GlcNAc
In short: as §1

[7] = target: Fuc(a1-3)[Gal3S(b1-4)]Glc6S
In short: as §1

[8] = target: Gal(a1-3)Gal
In short: as §1

[9] = target: Gal(a1-4)Gal(b1-4)GlcNAc(b1-2)Man(a1-3)[Gal(a1-4)Gal(b1-4)GlcNAc(b1-2)Man(a1-6)]Man(b1-4)GlcNAc(b1-4)GlcNAc
In short: as §1

[10] = target: Gal(a1-4)Gal(b1-4)GlcNAc(b1-3)Gal(b1-4)Glc
In short: as §1

[11] = target: Gal(b1-3)GlcNAc
In short: as §1

[12] = target: Gal(b1-3)GlcNAc(b1-3)Gal(b1-4)Glc
In short: as §1

[13] = target: Gal(b1-3)[Fuc(a1-4)]GlcNAc
In short: as §1

[14] = target: Gal(b1-3)[Fuc(a1-4)]GlcNAc(b1-3)Gal(b1-4)[Fuc(a1-3)]GlcNAc
In short: as §1

[15] = target: Gal(b1-3)[Neu5Ac(b2-6)]GalNAc
In short: as §1

[16] = target: Gal(b1-4)GlcNAc(b1-2)Man(a1-6)[GlcNAc(b1-2)Man(a1-3)]Man(b1-4)GlcNAc(b1-4)GlcNAc
In short: as §1

[17] = target: Gal(b1-4)GlcNAc(b1-6)Gal(b1-4)GlcNAc
In short: as §1

[18] = target: Gal(b1-4)GlcNAc(b1-6)GalNAc
In short: as §1

[19] = target: Gal3S(b1-4)Glc
In short: as §1

[20] = target: Gal3S6S(b1-4)GlcNAc6S
In short: as §1

[21] = target: Gal6S(b1-4)Glc
In short: as §1

[22] = target: GalNAc(b1-3)Gal(a1-4)Gal(b1-4)GlcNAc
In short: as §1

[23] = target: Glc(a1-6)Glc(a1-6)Glc
In short: as §1

[24] = target: Glc(b1-4)Glc
In short: as §1

[25] = target: GlcNAc(b1-3)[GlcNAc(b1-4)][GlcNAc(b1-6)]GlcNAc
In short: as §1

[26] = target: Kdn(a2-3)Gal(b1-3)GalNAc
In short: as §1

[27] = target: Man(a1-2)Man(a1-2)Man(a1-3)Man
In short: as §1

[28] = target: Man(a1-3)[Man(a1-6)]Man(a1-6)[Man(a1-3)]Man(b1-4)GlcNAc(b1-4)GlcNAc
In short: as §1

[29] = target: Neu5Ac(a2-3)Gal(b1-3)GlcNAc(b1-3)GalNAc
In short: as §1

[30] = target: Neu5Ac(a2-3)Gal(b1-4)GlcNAc(b1-3)Gal(b1-4)GlcNAc(b1-3)Gal(b1-4)GlcNAc
In short: as §1

B1: SBD (Rhizopus oryzae), P07683 (protein)
chain: ASIPSSASVQLDSYNYDGSTFSGKIYVKNIAYSKKVTVVYADGSDNWNNNGNIIAASFSGPISGSNYEYWTFSASVKGIKEFYIKYEVSGKTYYDNNNSANYQVS
Which “glycan array binding signal (z-score)” value [1] does the source give for B1 here?
The value was 0.019.

What about the “glycan array binding signal (z-score)” value [2] of the same binder?
The value was 2.93.

And the “glycan array binding signal (z-score)” value [3]?
Its value is 2.1.

And the “glycan array binding signal (z-score)” value [4]?
The value was -0.623.

What about the “glycan array binding signal (z-score)” value [5] of the same binder?
Its value is -0.2.

And the “glycan array binding signal (z-score)” value [6]?
Its value is 0.165.

What about the “glycan array binding signal (z-score)” value [7] of the same binder?
The value was 0.589.

What about the “glycan array binding signal (z-score)” value [8] of the same binder?
Its value is -0.697.

What about the “glycan array binding signal (z-score)” value [9] of the same binder?
The value was 2.59.

What about the “glycan array binding signal (z-score)” value [10] of the same binder?
The value was 0.2.

And the “glycan array binding signal (z-score)” value [11]?
The value was 0.042.

And the “glycan array binding signal (z-score)” value [12]?
Its value is 2.02.

And the “glycan array binding signal (z-score)” value [13]?
Its value is -0.029.

What about the “glycan array binding signal (z-score)” value [14] of the same binder?
Its value is 0.121.

What about the “glycan array binding signal (z-score)” value [15] of the same binder?
The value was -0.657.

What about the “glycan array binding signal (z-score)” value [16] of the same binder?
The value was -0.081.

What about the “glycan array binding signal (z-score)” value [17] of the same binder?
Its value is 0.47.

What about the “glycan array binding signal (z-score)” value [18] of the same binder?
Its value is -0.13.

What about the “glycan array binding signal (z-score)” value [19] of the same binder?
The value was 0.207.

What about the “glycan array binding signal (z-score)” value [20] of the same binder?
Its value is 0.19.

And the “glycan array binding signal (z-score)” value [21]?
Its value is -0.476.

What about the “glycan array binding signal (z-score)” value [22] of the same binder?
The value was -0.155.

And the “glycan array binding signal (z-score)” value [23]?
The value was -0.213.

And the “glycan array binding signal (z-score)” value [24]?
The value was -0.436.

What about the “glycan array binding signal (z-score)” value [25] of the same binder?
The value was -0.005.

What about the “glycan array binding signal (z-score)” value [26] of the same binder?
The value was 0.62.

And the “glycan array binding signal (z-score)” value [27]?
Its value is 5.61.

What about the “glycan array binding signal (z-score)” value [28] of the same binder?
Its value is -0.313.

And the “glycan array binding signal (z-score)” value [29]?
The value was 2.

What about the “glycan array binding signal (z-score)” value [30] of the same binder?
Its value is -0.668.

From the supplement of paper PMC8728848
